Screening results (PubChem BioAssay)
PPARg SRC-2 ag – PPARgamma-driven SRC-2 recruitment agonism; P37231; PPARgamma LBD-SRC-2 recruitment, biochemical; activation, % at 8 µM; hit rate 0.34% among 200,000; AID 1032; in the data active = activation above about 22%;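 note: 0% = vehicle and 100% = reference agonist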
TR-FRET SRC-2 ct – TR-FRET artefact, counter-screen to PPARgamma/SRC-2 agonist assay | stronger effect = higher value | TR-FRET ratio at 8 µM | hit rate 0.4% among 200,000 | AID 1049
SRC3 TRFRET art – counter-screen for PPARgamma SRC-3 recruitment agonists: TR-FRET artefact; PPARgamma/SRC-3 format; stronger effect = higher value; hit rate 0.39% among 99,000; TR-FRET ratio at 8 µM
PPARg SRC-3 ag – PPARgamma-driven SRC-3 recruitment agonism; P37231; biochemical PPARgamma/SRC-3 coactivator recruitment assay; activation, % at 8 µM; hit rate 0.26% among 200,000; AID 731; in the data active = activation above about 23%;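 note: 0% = DMSO and 100% = reference agonist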
SRC1 TRFRET art – counter-screen for PPARgamma SRC-1 recruitment agonists: TR-FRET artefact; hit rate 0.34% among 99,000; TR-FRET detection artefact counter-screen, emission ratio; stronger effect = higher value; AID 1051; TR-FRET ratio at 8 µM; in the data active = TR-FRET ratio above about 2300
PPARg SRC1 recr – PPARgamma-driven SRC-1 recruitment agonism | P37231 | PPARgamma-SRC-1 coactivator recruitment biochemical assay | activation, % at 8 µM | hit rate 0.41% among 200,000 | AID 631; in the data active = activation above about 19%;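 note: 0% = DMSO and 100% = reference agonist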
PPARg SRC2 ag – confirmation of agonists of SRC-2 recruitment by human PPARgamma | shares compounds with PPARg SRC-3 ag | biochemical SRC-2 recruitment by PPARgamma | activation, % at 8 µM | hit rate 52% among 790 | AID 1297; in the data active = activation above about 22%;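 note: 0% = vehicle alone and 100% = reference agonist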
PPARg SRC1 conf – confirmation of agonists of SRC-1 recruitment by human PPARgamma; shares compounds with PPARg SRC-3 ag; PPARgamma–SRC-1 coactivator recruitment biochemical assay; activation, % at 8 µM; hit rate 43% among 790; in the data active = activation above about 20%;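 note: 0% = vehicle wells and 100% = reference agonist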
PPARg SRC3 ag – confirmation of agonists of SRC-3 recruitment by human PPARgamma | shares compounds with PPARg SRC-3 ag | biochemical PPARgamma-SRC-3 coactivator recruitment, agonist mode | activation, % at 8 µM | hit rate 29% among 790 | AID 1301; in the data active = activation above about 24%;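 note: 0% = vehicle wells and 100% = reference agonist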
The depositor's hits bear a star; nt = not tested or not shown; ! = a repeat was not active. The list is not random: actives were taken first. Their share in the collection is about 0.84%. Cut-off read from the data, not from the text of the source, unless noted: active = TR-FRET ratio above about 2000; inactive = the rest.

SMILES	PPARg SRC-2 ag	TR-FRET SRC-2 ct	SRC3 TRFRET art	PPARg SRC-3 ag	SRC1 TRFRET art	PPARg SRC1 recr	PPARg SRC2 ag	PPARg SRC1 conf	PPARg SRC3 ag
CC(=O)CSc1ncnc2c1oc1ccccc12	114.2*	5487*	nt	218.7*	nt	135.2*	65.3*	43.4*	43.5*
Nc1ccc2c(c1)C(=O)C(=O)c1ccccc1-2	32.1*	1964	nt	28.7*	nt	22.4*	20.2	22.8*	11.6
CCOc1ccc(Oc2ccc(Cl)cc2N)cc1	4.7	1565	1519	1.2	1684	7.0	nt	nt	nt
COC(=O)c1sc(NC(=O)CSc2nnc(C(C)C)n2C)nc1C	14.1	1715	nt	10.1	nt	19.1*	-0.5	-0.1	0.3
NC1=NC(=O)/C(=C/c2ccccc2OS(=O)(=O)c2ccc3ccccc3c2)S1	-7.6	1403	1620	4.4	1777	-4.8	nt	nt	nt
CCCN1C=CC(=C/C=C(\C#N)C(=O)OCC)C=C1	19.5	1797	nt	13.8	nt	16.9	nt	nt	nt
COc1ccc2c(CC(=O)NCc3cccs3)coc2c1	5.5	1369	1651	1.6	1579	-7.0	nt	nt	nt
CC(Sc1ccc2ccccc2n1)C(=O)O (stereo unspecified)	23.0*	2286*	nt	36.7*	nt	29.6*!	25.7*	17.1	17.6
COc1ccc(C)cc1S(=O)(=O)N1CCOCC1	2.0	1549	1643	1.6	1734	-1.8	nt	nt	nt
O=C(Cn1c(=O)n(-c2ccc(F)cc2)c(=O)c2sccc21)NC1CCCCC1	2.7	1523	1453	3.8	1803	-3.1	nt	nt	nt
Cc1ccccc1-c1ccc(C=Nc2c(C)n(C)n(-c3ccccc3)c2=O)o1	35.3*	2051*	nt	19.8	nt	24.1*	24.0*	19.3	16.6
O=C(Cc1cccc2ccccc12)Nc1ccc(-c2cc3ccccc3oc2=O)cc1	7.7	2296*	nt	10.8	nt	24.4*	23.9*	17.9	10.1
CC(C)COC(=O)C(C)Nc1n[nH]c(=S)[nH]c1=O (stereo unspecified)	10.0	1786	1932	5.0	2031	8.0	nt	nt	nt
CCOC(=O)c1sc(C)c2c1NC(C)(c1cccs1)NC2=O (stereo unspecified)	11.5	1681	nt	26.4*	nt	13.2	15.8	12.3	10.9
Nc1ccccc1-c1n[nH]c(=S)s1	54.5*	3141*	3076*	42.7*	3590*	53.7*	40.0*	30.9*	24.6*
O=[N+]([O-])/C(C(Cl)=C(Cl)Cl)=C(/NC1CC1)Sc1ccccc1	-6.3	1626	1644	3.5	1896	3.1	nt	nt	nt
CCCCN(CCCC)S(=O)(=O)c1c(C)[nH]c(=O)[nH]c1=O	8.3	1609	1557	2.3	1615	4.8	nt	nt	nt
COC(=O)CCS(=O)(=O)c1nc(-c2ccccc2)cc(C(F)(F)F)n1	5.2	1639	nt	8.6	nt	21.4*	7.5	16.1	11.1
FC(F)(F)c1ccc(Nc2nnnc3ccccc23)cc1	-10.8	1548	1572	3.0	1815	2.0	nt	nt	nt
COc1ccccc1C1=NN(C(=S)Nc2ccccc2)C(c2ccco2)C1 (stereo unspecified)	18.8	1731	nt	22.6	nt	19.1*	22.1*	18.8	13.1
O=C(NCc1cccnc1)C(=O)NCC1CCCO1 (stereo unspecified)	-1.6	1562	1706	1.0	1927	-1.6	nt	nt	nt
Nc1nc(-c2c[nH]c3ccccc23)cs1	12.7	1857	nt	35.9*	nt	20.0*	21.9*	11.8	13.0
O=C(/C=C/c1ccccc1)Nc1cccc(S(=O)(=O)Nc2ccccc2F)c1	12.8	1576	1533	4.6	1708	4.2	nt	nt	nt
Cc1cc(=O)[nH]c(SCC(=O)Nc2ccc(S(=O)(=O)N3CCCCC3)cc2)n1	6.2	1360	nt	-12.5	nt	-2.7	nt	nt	nt
CN1C(=O)/C(=C/C=C2\SCCN2C)SC1=S	10.4	1546	1564	1.4	1702	2.8	nt	nt	nt
SMILES	PPARg SRC-2 ag	TR-FRET SRC-2 ct	SRC3 TRFRET art	PPARg SRC-3 ag	SRC1 TRFRET art	PPARg SRC1 recr	PPARg SRC2 ag	PPARg SRC1 conf	PPARg SRC3 ag
O=C1CCCN1CCNC(=S)Nc1ccccc1	0.1	1426	nt	11.1	nt	0.9	nt	nt	nt
O=[N+]([O-])c1ccc(-c2ccc(C=Nc3cccc4ccccc34)o2)cc1	-3.4	1585	nt	7.1	nt	0.3	nt	nt	nt
Cc1onc(-c2c(Cl)cccc2Cl)c1C(=O)N/N=C(\N)COc1ccc(Cl)cc1	1.0	1608	nt	-4.9	nt	7.0	nt	nt	nt
Cn1c(C(=O)N2CCN(Cc3ccc4c(c3)OCO4)CC2)cc2c(=O)n(C)c3ccccc3c21	6.7	1748	nt	-1.4	nt	5.9	nt	nt	nt
Cc1nn(Cc2ccccc2)c(Cl)c1/C=C1\NC(=S)NC1=O	-0.5	1598	1571	-3.0	1633	1.8	nt	nt	nt
Cc1nc(NC(N)=S)sc1C(=O)Nc1ccccc1	17.5	1621	nt	27.2*	nt	14.0	5.1	5.3	4.6
CCOC(=O)c1c(NC(=O)OC)sc(C(=O)N(CC)CC)c1C	7.1	1526	nt	15.7	nt	0.1	nt	nt	nt
CCn1c(=O)cc(SCC(=O)N2CCN(C3CCCCC3)CC2)c2ccccc21	35.2*	2255*	nt	36.5*	nt	19.3*	27.1*	17.1	18.2
COCCNc1nc2ccccc2nc1NS(=O)(=O)c1ccc(C)cc1C	23.4*	2002*	nt	22.7	nt	17.9	23.9*	17.0	14.3
Clc1ccc(Cl)c(-c2ccc(/C=N/c3ncn[nH]3)o2)c1	53.7*	2699*	nt	58.2*	nt	49.4*	52.8*	38.4*	29.9*
COCCN1C(=O)C(O)=C(C(=O)c2cccs2)C1c1ccccc1 (stereo unspecified)	3.3	1641	nt	14.2	nt	18.8*	20.1	11.9	11.1
C#CCn1c(=NC(=O)c2sc3ccccc3c2Cl)sc2cc(S(N)(=O)=O)ccc21	32.9*	2057*	2062*	15.8	2366*	13.4	32.9*	21.5*	14.9
c1ccc(Cc2nnc(Sc3ccccc3)c3ccccc23)cc1	117.4*	4254*	nt	113.2*	nt	64.7*	77.4*	52.4*	53.4*
CCn1c(=O)cc(SCC(=O)Nc2cc(OC)c(OC)c(OC)c2)c2ccccc21	55.4*	2483*	nt	42.2*	nt	38.7*	39.5*	25.1*	26.0*
C=CCOc1c(Cl)cc(CNc2ccc(N(C)C)cc2)cc1OC	103.2*	2956*	nt	120.3*	nt	60.3*	8.8	8.9	6.3
COc1ccc(C(C(=O)NC2CCCC2)N(C(=O)c2ccoc2C)c2ccc(C)c(C)c2)cc1 (stereo unspecified)	10.3	1635	1654	4.0	1853	6.5	nt	nt	nt
Cc1ccc(N2CC(C(=O)Nc3cc(C)on3)CC2=O)cc1 (stereo unspecified)	-3.0	1500	nt	-12.3	nt	-12.6	nt	nt	nt
